Our source for the outcome and AC50 values is PubChem BioAssay (EPA / NIEHS).

Broadly, the AC50 is the concentration giving half of the maximal activity seen.

Assay [1] can be described thus: Tanguay_ZF_120hpf_BRAI_legacy: (Legacy) Oregon State University Tanguay Lab 120 Hour Post-fertilization zebrafish Assay for Brain Malformation (AID 2283641). The method, boiled down: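 Brain malformation in Tropical 5D zebrafish was recorded as a binary endpoint after static compound exposure from early development to 120 hpf at 28C. Activity was analysed against DMSO as negative control.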

The nature of assay [2]: Tanguay_ZF_120hpf_PFIN_legacy: (Legacy) Oregon State University Tanguay Lab 120 Hour Post-fertilization zebrafish Assay for Pectoral Fin Malformation (AID 2283648).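 Further: each larva judged yes or no for fin defect by brightfield with dead larvae skipped.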 The method, boiled down: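 Tropical 5D wild-type embryos, dechorionated with pronase at 4 hpf, were placed singly in wells at 6 hpf and statically exposed until 120 hpf at 28C, sealed and dark, with 0.64% (vol/vol) final DMSO; pectoral fin malformation scored present/absent.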

The nature of assay [3]: Tanguay_ZF_120hpf_CFIN_legacy: (Legacy) Oregon State University Tanguay Lab 120 Hour Post-fertilization zebrafish Assay for Caudal Fin Malformation (AID 2283649). The method, boiled down:
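Embryos were collected from Tropical 5D wild-type adults and dechorionated at 4 hpf. At 6 hpf each was exposed, one per well, at 0.64% DMSO and 28C. At 120 hpf fin morphology was scored; dead embryos were excluded.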

Assay [4] can be described thus: Tanguay_ZF_120hpf_PIG_legacy: (Legacy) Oregon State University Tanguay Lab 120 Hour Post-fertilization zebrafish Assay for Pigmentation Malformation (AID 2283650). Summed up:
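Tropical 5D wild-type zebrafish embryos, dechorionated with pronase at 4 hpf, were exposed singly from 6 hpf to 120 hpf statically at 28C in sealed, dark plates with 0.64% DMSO; pigmentation scored present/absent by brightfield microscopy, fitted against DMSO.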

Read-out in assay [5]: kallikrein-3 (KLK3), KLK3 (gene 354)
Description: LTEA_HepaRG_KLK3: Life Technologies and Expression Analysis (LTEA) Assay for kallikrein-3 (KLK3) using HepaRG (AID 2283652; active means hit-call score of the fitted dose curve at least 0.9, where 1 is the maximum; inactive means score below 0.9). The settings on record: mRNA level, 48 h; actives raise or lower the signal. Summed up: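 Differentiated human HepaRG cells in serum-free induction medium exposed 48 h in duplicate, eight-point half-log series from 100 uM in 0.5% DMSO. KLK3 mRNA by qRT-PCR, normalised to ACTB, GAPDH, POLR2A; bidirectional fit versus DMSO.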

Read-out in assay [6]: solute carrier (SLC22A6), SLC22A6 (gene 9356)
Description: LTEA_HepaRG_SLC22A6: Life Technologies and Expression Analysis (LTEA) Assay for solute carrier (SLC22A6) using HepaRG (AID 2283653; active means hit-call score of the fitted dose curve at least 0.9, where 1 is the maximum; inactive means score below 0.9). The settings on record: mRNA level, 48 h; actives raise or lower the signal. The method, boiled down: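 This endpoint tracks SLC22A6 mRNA induction or suppression in human HepaRG cultures after 48 h dosing, concentrations reaching 100 uM. Values derive from bidirectional fitting against DMSO controls.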

The nature of assay [7]: Tanguay_ZF_120hpf_SWIM_legacy: (Legacy) Oregon State University Tanguay Lab 120 Hour Post-fertilization zebrafish Assay for Swim Bladder Malformation (AID 2283654).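 Further: swim bladder malformation in each larva scored yes or no under brightfield.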 The method, boiled down:
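Dechorionated Tropical 5D wild-type embryos, placed singly from 6 hpf, were statically exposed at 28C to 120 hpf with 0.64% DMSO final; swim bladder malformation was scored present/absent by brightfield microscopy, gain of signal relative to DMSO controls.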

The nature of assay [8]: Tanguay_ZF_120hpf_TRUN_legacy: (Legacy) Oregon State University Tanguay Lab 120 Hour Post-fertilization zebrafish Assay for Truncated Body (AID 2283655). Summed up:
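5D wild-type larvae; pronase dechorionation; static exposure 6→120 hpf, 28C; DMSO 0.64% final; 5uM trimethyltin chloride positive control. Readout: presence/absence of truncated body, analyzed relative to DMSO.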

Read-out in assay [9]: solute carrier (SLC10A1), SLC10A1 (gene 6554)
Briefly: LTEA_HepaRG_SLC10A1: Life Technologies and Expression Analysis (LTEA) Assay for solute carrier (SLC10A1) using HepaRG (AID 2283657; active means hit-call score of the fitted dose curve at least 0.9, where 1 is the maximum; inactive means score below 0.9). The settings on record: mRNA level, 48 h; actives raise or lower the signal. Summed up:
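Differentiated HepaRG cells were plated 48 h, then exposed in serum-free induction medium for 48 h to 8 concentrations (top 100 uM, half-log steps, 0.5% DMSO). SLC10A1 mRNA was quantified by qRT-PCR normalized to ACTB, GAPDH, POLR2A; bidirectional fit versus DMSO.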

Read-out in assay [10]: matrix metalloproteinase-1 (MMP1), MMP1 (gene 4312)
Briefly: LTEA_HepaRG_MMP1: Life Technologies and Expression Analysis (LTEA) Assay for matrix metalloproteinase-1 (MMP1) using HepaRG (AID 2283658; active means hit-call score of the fitted dose curve at least 0.9, where 1 is the maximum; inactive means score below 0.9). The settings on record: mRNA level, 48 h; actives raise or lower the signal. Summed up: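 Bidirectional concentration-response fitting relative to 0.5% DMSO gives the endpoint, derived from MMP1 mRNA levels (qRT-PCR) in human HepaRG cells treated 48 h with chemicals up to 100 uM.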

Assay [11] can be described thus: Tanguay_ZF_120hpf_TR_legacy: (Legacy) Oregon State University Tanguay Lab 120 Hour Post-fertilization zebrafish Assay for Touch Response (AID 2283667). Summed up: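 Tropical 5D wild-type zebrafish embryos were exposed statically in sealed, foil-covered plates at 28C until 120 hpf, with 0.64% (vol/vol) final DMSO. Touch response was scored as present or absent; embryos that died were not scored.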

Read-out in assay [12]: Cytochrome P450 (CYP24A1_1), CYP24A1 (gene 1591)
Briefly: LTEA_HepaRG_CYP24A1_1: Life Technologies and Expression Analysis (LTEA) Assay for Cytochrome P450 (CYP24A1_1) using HepaRG (AID 2283671; active means hit-call score of the fitted dose curve at least 0.9, where 1 is the maximum; inactive means score below 0.9). The settings on record: mRNA level, 48 h; actives raise or lower the signal. The method, boiled down: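 HepaRG, 48 h exposure, 8-pt half-log series from 100 uM in 0.5% DMSO, duplicates. Readout: TaqMan qRT-PCR of CYP24A1 mRNA, housekeeping-normalized (ACTB/GAPDH/POLR2A). Bidirectional curve fit vs DMSO baseline.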

A short description of assay [13]: CCTE_Padilla_ZF_144hpf_TERATOSCORE: (Legacy) CCTE's 144 Hour Post-fertilization zebrafish Assay Teratoscore, Padilla Lab (AID 2283679; active means hit-call score of the fitted dose curve at least 0.9, where 1 is the maximum; inactive means score below 0.9;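 on AC50: zebrafish embryos with chorions exposed by immersion from 6-8 hpf to 5 dpf with daily renewal; teratogenicity score from eye scoring of death hatching and malformations at 144 hpf; higher score means more developmental defects relative to DMSO baseline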). Summed up:
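Larvae scored by eye at 144 hpf for death, hatching and malformations after a day in clean Hanks'. Before that, daily-renewed exposure at 80 uM (0.4% DMSO, 26C) from roughly 6-8 hpf through 5 dpf, 4 embryos per chemical.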

Assay [14] is described as follows: STM_H9_CystineISnorm_perc: Stemina devTOX quickPredict H9 human embryonic stem cell (hESC)-based Assay for Cystine (CYSS) Metabolite Biomarker, Normalized (AID 2283713; active means hit-call score of the fitted dose curve at least 0.9, where 1 is the maximum; inactive means score below 0.9). Summed up:
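Secreted cystine was measured by UPLC-HRMS in H9 hESC medium after 72h compound exposure with 24-hourly replenishment. Values are standard-normalized areas relative to 0.1% DMSO.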

Assay [15] can be described thus: STM_H9_OrnCyssISnorm_ratio: Stemina devTOX quickPredict H9 human embryonic stem cell (hESC)-based Assay for Ornithine (ORN):Cystine (CYSS) Ratio (AID 2283714). The method, boiled down:
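Undifferentiated H9 hESCs were exposed to compound for 72h with media and chemical replaced every 24h. Final 24-h conditioned media were deproteinized and analysed by UPLC-HRMS. ORN and CYSS peak areas were normalized to C13 internal standards and the ratio taken versus 0.1% DMSO.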

A short description of assay [16]: Tanguay_ZF_120hpf_SOMI_legacy: (Legacy) Oregon State University Tanguay Lab 120 Hour Post-fertilization zebrafish Assay for Somite Malformation (AID 2283647). The method, boiled down:
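5D WT zebrafish; chorion removed 4 hpf; 1 embryo/well from 6 hpf; static exposure to 120 hpf, 28C, 0.64% DMSO final. Endpoint: somite malformation, binary, brightfield. Mortality excluded.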

A short description of assay [17]: Tanguay_ZF_120hpf_NC_legacy: (Legacy) Oregon State University Tanguay Lab 120 Hour Post-fertilization zebrafish Assay for Notochord and Tail Malformation (AID 2283656). Summed up: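 Dechorionated 5D zebrafish, 1/well from 6 hpf; static exposure to 120 hpf, 28C, sealed, dark; final DMSO 0.64% v/v. NC scored binary (present/absent); dead embryos not scored. Fit vs DMSO baseline, gain direction.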

The subject of assay [18] is Thyroperoxidase (TPO), gene 54314. Description: CCTE_Simmons_AUR_rTPO: CCTE's Amplex UltraRed Assay for Thyroperoxidase (TPO) Inhibition, Simmons Lab (AID 2283662).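 On AC50: potency for loss of signal meaning inhibition of peroxidase activity.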 The method, boiled down:
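Rat thyroid microsomes (5 ug protein) with 25 uM Amplex UltraRed and 300 uM H2O2 in 200 mM phosphate buffer, 30 min at 37C in dark; fluorescence 544/590 nm. Eight concentrations, 5 nM–87.5 uM final, 0.5% DMSO, triplicate biological replicates.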

Assay [19] can be described thus: CCTE_Simmons_CellTiterGLO_HEK293T: Viability Assessment in CCTE's Assays for Thyroperoxidase (TPO) Inhibition, Simmons Lab (AID 2283665).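 Further: cells exposed to compound for 24 h before readout; actives reduce ATP signal below DMSO vehicle meaning cytotoxicity.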 The method, boiled down: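 Cytotoxicity counter-screen: human HEK293T cells in low-serum (1% FBS) medium receive test chemical, 5 nM to 87.5 uM final, for 24 h; ATP is quantified by luciferase luminescence.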
Assay [20] is described as follows: Tanguay_ZF_120hpf_CIRC_legacy: (Legacy) Oregon State University Tanguay Lab 120 Hour Post-fertilization zebrafish Assay for Circulatory Malformation (AID 2283651). Summed up: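 Using wild-type Tropical 5D zebrafish, we exposed dechorionated embryos from 6 to 120 hpf in embryo medium with 0.64% DMSO. Circulatory defects were scored as present or absent; 5uM trimethyltin chloride served as positive control.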

Inconclusive results are not listed. Activity calls are given as the source filed them. How the source made its calls, unless noted: active means hit-call score of the fitted dose curve at least 0.9, where 1 is the maximum; inconclusive means response in the unintended direction; inactive means score below 0.9.

On to `O=C(OCCOCCOC(=O)c1ccccc1)c1ccccc1`, for which the call in assay [1], in assay [2], in [3], in assay [4], in [5] and in assay [6] was inactive. Moreover, the outcome in assay [7], in assay [8], in assay [9], in assay [10], in assay [11] and in assay [12] was inactive. The result in [14] and in [15] was inactive. Moreover, the AC50 in assay [13] was 1.74 µM (active).
Consider `Nc1cccc2c(N)cccc12`, for which the call in assay [1], in assay [16], in [2], in [3], in assay [4] and in assay [7] was inactive. Also, the molecule was called inactive in assay [8], in assay [17], in assay [11], in assay [14] and in [15]. Besides, the AC50 in assay [18] was 2.06 µM (active); in assay [19] it was 30.1 µM (active); in assay [13], 48.9 µM (active).
For the molecule `CC(=O)CC(C)(C)O`, the call in assay [1], in [2], in [3], in [4], in [20] and in assay [8] was inactive. Also, the call in [17], in [11] and in [13] was inactive.
In the case of `NC(=O)N(O)[C@@H]1C=C[C@H](Oc2cccc(Oc3ccc(F)cc3)c2)C1`, the result in assay [1], in assay [2], in [3], in assay [4], in assay [7] and in assay [8] was inactive. Besides, the call in assay [17] and in assay [11] was inactive. The half-maximal activity concentration (AC50) is 6.75 µM (active) in assay [18], 33.1 µM (active) in [19] and 14.9 µM (active) in assay [13].
As to `CC(=O)NC1(c2cccc(F)c2)CCN(CC[C@@]2(c3ccc(Cl)c(Cl)c3)CN(c3ccccc3)C(=O)CO2)CC1`, the call in assay [1], in assay [2], in [3], in assay [4], in assay [7] and in assay [8] was inactive. The molecule was classed as inactive in assay [17] and in assay [11].
`CCOC(=O)CC(O)(CC(=O)OCC)C(=O)OCC`: the result in assay [1], in [16], in assay [2], in assay [4], in [7] and in assay [8] was inactive. Besides, the molecule was classed as inactive in assay [17] and in [11].
Consider `CN1CCN(c2ccccc2/C=C2\SCCN(c3ccc(Cl)c(Cl)c3)C2=O)CC1`, for which the outcome in assay [1], in [2], in [3], in assay [4], in [7] and in assay [8] was inactive. The result in assay [17] and in assay [18] was inactive. Further, the half-maximal activity concentration (AC50) in assay [19] is 9.55 µM (active); in assay [13], 5.38 µM (active); in assay [14], 7.81 µM (active); in assay [15], 7.71 µM (active).
